Results filed as inconclusive are left out. Active and inactive are the calls of the source. Unless noted, calls follow the shape of the full dose curve.
Columns and labels:
[1] = qHTS for Inhibitors of the Functional Ribonucleoprotein Complex (vRNP) of Lassa (LASV) Arenavirus: LASV Primary Screen - GLuc reporter signal (AID 1347082; calls by dose curve; tested in HEK293 reporter line; also: series mostly up to about 57 µM; nearly all actives have a fitted effect of over 60% in size)
[2] = P-glycoprotein substrates identified in KB-8-5-11 adenocarcinoma cell line, qHTS therapeutic library screen (AID 1346987; active = well fitted curve in the direction sought with a large enough effect; an effect the other way counts as inactive or inconclusive; also: series mostly up to about 44 µM; nearly all actives have a fitted effect of over 65% in size)
In short: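 P-gp-mediated resistance screen: KB-8-5-11 cells treated 72 h with compounds in dose-response. CellTiter-Glo viability.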

[3] = biological target: Atrial natriuretic peptide receptor 1 (Homo sapiens) (UniProt P16066); assay: Natriuretic polypeptide receptor (hNpr1) antagonism - Pilot screen (AID 1347049);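 also: agonist-evoked cGMP luminescence read 20 min after hNppA addition; series mostly up to about 58 µM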
Atrial natriuretic peptide receptor 1 (Homo sapiens), sequence (P16066 whole entry, looked up): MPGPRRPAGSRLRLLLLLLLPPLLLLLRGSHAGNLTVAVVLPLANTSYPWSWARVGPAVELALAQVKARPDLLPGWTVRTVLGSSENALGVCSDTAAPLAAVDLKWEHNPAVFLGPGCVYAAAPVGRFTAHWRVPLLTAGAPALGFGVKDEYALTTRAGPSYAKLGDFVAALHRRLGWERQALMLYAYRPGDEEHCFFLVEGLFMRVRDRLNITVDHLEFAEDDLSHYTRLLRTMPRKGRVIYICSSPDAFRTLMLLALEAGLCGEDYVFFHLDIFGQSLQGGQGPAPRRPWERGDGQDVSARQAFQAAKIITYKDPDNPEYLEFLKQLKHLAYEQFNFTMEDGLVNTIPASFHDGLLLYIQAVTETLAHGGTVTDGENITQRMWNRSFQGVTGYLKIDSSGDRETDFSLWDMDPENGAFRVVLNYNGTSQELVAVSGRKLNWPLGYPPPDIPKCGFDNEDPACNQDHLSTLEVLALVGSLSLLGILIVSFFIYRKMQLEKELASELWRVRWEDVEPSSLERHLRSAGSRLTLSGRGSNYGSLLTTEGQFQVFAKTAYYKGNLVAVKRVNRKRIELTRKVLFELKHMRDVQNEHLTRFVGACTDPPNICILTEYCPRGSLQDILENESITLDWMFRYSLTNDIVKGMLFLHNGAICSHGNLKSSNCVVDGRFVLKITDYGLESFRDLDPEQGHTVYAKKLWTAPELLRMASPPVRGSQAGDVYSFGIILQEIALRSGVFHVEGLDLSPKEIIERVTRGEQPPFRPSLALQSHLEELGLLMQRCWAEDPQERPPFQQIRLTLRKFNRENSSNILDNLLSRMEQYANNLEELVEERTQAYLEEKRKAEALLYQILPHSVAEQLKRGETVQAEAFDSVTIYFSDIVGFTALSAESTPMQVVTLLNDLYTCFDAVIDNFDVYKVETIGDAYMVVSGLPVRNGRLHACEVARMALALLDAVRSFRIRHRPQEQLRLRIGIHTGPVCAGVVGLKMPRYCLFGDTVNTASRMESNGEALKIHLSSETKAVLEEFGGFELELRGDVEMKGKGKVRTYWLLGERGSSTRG
In short: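 HEK293 cells expressing hNpr1 and GloSensor cGMP luciferase, 1500/well, loaded with 2% GloSensor reagent 2 h, compound 30 min at room temperature; luminescence read before and 20 min after 0.1 nM hNppA stimulation.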

[4] = biological target: Atrial natriuretic peptide receptor 2 (Homo sapiens) (UniProt P20594); assay: Natriuretic polypeptide receptor (hNpr2) antagonism - Pilot subtype selectivity assay (AID 1347050)
Atrial natriuretic peptide receptor 2 (Homo sapiens), sequence (P20594 whole entry, looked up): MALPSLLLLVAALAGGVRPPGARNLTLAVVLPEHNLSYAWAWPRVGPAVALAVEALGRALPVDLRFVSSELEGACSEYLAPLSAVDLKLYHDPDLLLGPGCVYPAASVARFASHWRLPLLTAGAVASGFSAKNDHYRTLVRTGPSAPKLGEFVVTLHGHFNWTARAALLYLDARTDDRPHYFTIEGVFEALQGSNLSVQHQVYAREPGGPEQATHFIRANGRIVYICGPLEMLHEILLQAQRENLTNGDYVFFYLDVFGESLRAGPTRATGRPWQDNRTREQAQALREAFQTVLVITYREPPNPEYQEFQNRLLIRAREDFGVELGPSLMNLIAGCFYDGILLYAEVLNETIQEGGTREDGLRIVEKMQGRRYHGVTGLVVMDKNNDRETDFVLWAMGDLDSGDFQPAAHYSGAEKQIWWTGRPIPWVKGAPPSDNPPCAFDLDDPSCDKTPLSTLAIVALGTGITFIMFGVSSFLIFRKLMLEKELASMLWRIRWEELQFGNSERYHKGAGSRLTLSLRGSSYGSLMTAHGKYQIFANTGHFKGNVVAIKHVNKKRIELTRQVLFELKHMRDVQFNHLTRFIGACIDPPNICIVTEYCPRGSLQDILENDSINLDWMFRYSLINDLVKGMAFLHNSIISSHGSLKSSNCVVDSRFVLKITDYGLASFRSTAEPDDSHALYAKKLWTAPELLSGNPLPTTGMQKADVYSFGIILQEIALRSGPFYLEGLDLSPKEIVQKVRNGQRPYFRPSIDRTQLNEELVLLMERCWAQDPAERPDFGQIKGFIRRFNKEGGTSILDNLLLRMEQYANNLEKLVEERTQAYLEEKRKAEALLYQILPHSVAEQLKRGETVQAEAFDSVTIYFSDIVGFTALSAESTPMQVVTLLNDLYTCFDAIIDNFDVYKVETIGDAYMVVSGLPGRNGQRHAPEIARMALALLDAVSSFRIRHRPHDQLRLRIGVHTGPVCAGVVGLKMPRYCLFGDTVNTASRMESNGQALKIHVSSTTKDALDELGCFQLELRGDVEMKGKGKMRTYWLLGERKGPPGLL
In short: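 HEK293 cells expressing hNpr2 and a GloSensor cGMP luciferase sensor, 1500/well, preloaded 2 h with 2% GloSensor reagent, compound 30 min, then 1 nM hNppC for 20 min. Antagonism from luminescence after versus baseline pre-read; LOPAC in 1:5 titrations.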

[5] = NS1 protein of Zika virus - qHTS assay to identify small molecule inhibitors in human HEK 293 cells (AID 1347053; active = well fitted curve in the direction sought with a large enough effect; an effect the other way counts as inactive or inconclusive; also: nearly all actives have a fitted effect of over 55% in size; also: potency is read from the fitted curve at half-maximal effect)
In short: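 HEK 293; 20 h pre-culture, 37 C/5% CO2; cpd 1 h pre-infection; ZIKV MR766, MOI = 0.5, 24 h, 37 C; TR-FRET NS1 readout (two anti-NS1 Abs); norm. to no-virus vs infected.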

[6] = biological target: T1, Tyrosine-protein phosphatase non-receptor type substrate 1 (Homo sapiens) + Leukocyte surface antigen CD47 (Homo sapiens) (UniProt P78324+Q08722); assay: CD47-SIRPalpha protein protein interaction - LANCE assay qHTS validation (AID 1347057; active = well fitted curve in the direction sought with a large enough effect in the signal ratio, with a control signal flat, not every such curve was filed as active; the % refers to the signal ratio; also: series mostly up to about 38 µM)
T1 sequence (P78324 whole entry, looked up): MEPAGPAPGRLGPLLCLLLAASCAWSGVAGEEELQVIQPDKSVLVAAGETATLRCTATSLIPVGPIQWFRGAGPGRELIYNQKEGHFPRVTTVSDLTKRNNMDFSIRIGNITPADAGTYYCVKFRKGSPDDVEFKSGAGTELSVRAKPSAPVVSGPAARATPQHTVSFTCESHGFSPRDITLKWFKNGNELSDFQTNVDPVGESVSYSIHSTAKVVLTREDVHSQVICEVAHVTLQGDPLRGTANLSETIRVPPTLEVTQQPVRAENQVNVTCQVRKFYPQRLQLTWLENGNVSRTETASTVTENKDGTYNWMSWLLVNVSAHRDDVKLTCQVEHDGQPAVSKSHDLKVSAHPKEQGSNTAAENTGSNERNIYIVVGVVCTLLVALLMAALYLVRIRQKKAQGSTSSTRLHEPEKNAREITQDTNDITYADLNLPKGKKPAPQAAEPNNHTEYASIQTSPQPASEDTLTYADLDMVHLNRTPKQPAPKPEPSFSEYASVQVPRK
T1 sequence (Q08722 whole entry, looked up): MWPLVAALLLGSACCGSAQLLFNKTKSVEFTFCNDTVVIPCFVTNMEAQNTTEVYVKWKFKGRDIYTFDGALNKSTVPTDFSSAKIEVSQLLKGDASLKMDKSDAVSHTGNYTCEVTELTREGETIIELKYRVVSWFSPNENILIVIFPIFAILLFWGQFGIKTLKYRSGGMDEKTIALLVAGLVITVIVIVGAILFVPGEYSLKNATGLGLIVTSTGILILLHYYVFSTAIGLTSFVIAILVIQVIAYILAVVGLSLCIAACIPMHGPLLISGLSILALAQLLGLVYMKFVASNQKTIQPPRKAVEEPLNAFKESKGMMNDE
In short: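 First, His-tagged CD47 and Eu-labelled anti-His antibody met the compound for 30 min; next, site-specifically biotinylated SIRPalpha was added for 30 min; finally streptavidin-APC was added before reading the TR-FRET ratio.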

[7] = biological target: T1, Tyrosine-protein phosphatase non-receptor type substrate 1 (Homo sapiens) + Leukocyte surface antigen CD47 (Homo sapiens); assay: CD47-SIRPalpha protein protein interaction - HTRF assay qHTS validation (AID 1347058; active = well fitted curve in the direction sought with a large enough effect in the signal ratio, not every such curve was filed as active; the % refers to the signal ratio;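 also: recombinant soluble extracellular CD47 with His tag and biotinylated SIRPalpha domains; series mostly up to about 38 µM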)
In short: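 TR-FRET read (Ch1/Ch2 ratio) of soluble extracellular CD47 and Avi-biotinylated SIRPalpha domains in PBS pH 7.4 with 0.05% IGEPAL; 7-point compound titration. Sequential 30 min room-temperature steps; non-biotinylated SIRPalpha as control inhibitor.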

[8] = biological target: Parathyroid hormone/parathyroid hormone-related peptide receptor (Homo sapiens) (UniProt Q03431); assay: qHTS for PTHR1 Agonists: Optimization Screen against the NCGC LOPAC library (AID 1347079; active = well fitted curve in the direction sought with a large enough effect; an effect the other way counts as inactive or inconclusive;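 also: GloSensor cAMP luminescence in HEK-293 GP2 cells expressing human PTHR1 with IBMX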)
Parathyroid hormone/parathyroid hormone-related peptide receptor (Homo sapiens), sequence (Q03431 whole entry, looked up): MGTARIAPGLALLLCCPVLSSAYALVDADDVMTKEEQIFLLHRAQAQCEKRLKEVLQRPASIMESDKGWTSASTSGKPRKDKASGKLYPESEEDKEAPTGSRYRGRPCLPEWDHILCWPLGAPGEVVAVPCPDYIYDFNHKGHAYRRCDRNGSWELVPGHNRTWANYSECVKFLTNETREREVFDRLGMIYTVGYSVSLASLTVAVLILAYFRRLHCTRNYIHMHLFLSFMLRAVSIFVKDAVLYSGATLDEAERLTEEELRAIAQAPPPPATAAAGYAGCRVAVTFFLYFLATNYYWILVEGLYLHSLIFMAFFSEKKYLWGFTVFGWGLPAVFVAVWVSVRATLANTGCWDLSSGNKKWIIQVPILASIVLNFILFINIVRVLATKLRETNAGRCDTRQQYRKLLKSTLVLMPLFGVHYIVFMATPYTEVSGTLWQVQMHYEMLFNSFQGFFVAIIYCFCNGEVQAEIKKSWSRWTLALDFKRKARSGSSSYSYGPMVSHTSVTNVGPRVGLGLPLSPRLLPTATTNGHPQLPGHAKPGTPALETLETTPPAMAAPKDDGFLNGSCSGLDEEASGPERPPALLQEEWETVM
In short: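 Compounds were tested across a qHTS titration. PTHR1-expressing GP2 cells report cAMP rises via GloSensor luminescence after 1 hr compound exposure at 37C with IBMX present.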

[9] = qHTS for Inhibitors of the Functional Ribonucleoprotein Complex (vRNP) of Lassa (LASV) Arenavirus: Viability assay - alamar blue signal for LASV Primary Screen (AID 1347083; calls by dose curve; tested in HEK293 reporter line; also: series mostly up to about 57 µM; nearly all actives have a fitted effect of over 80% in size)
[10] = qHTS for Inhibitors of the Functional Ribonucleoprotein Complex (vRNP) of Lymphocytic Choriomeningitis Arenaviruses (LCMV): Viability assay - alamar blue signal for LCMV Primary Screen (AID 1347085; calls by dose curve; tested in HEK293 reporter line; also: series mostly up to about 57 µM; nearly all actives have a fitted effect of over 80% in size)
[11] = biological target: Nucleoprotein (Lymphocytic choriomeningitis virus (strain Armstrong)) (UniProt P09992); assay: qHTS for Inhibitors of the Functional Ribonucleoprotein Complex (vRNP) of Lymphocytic Choriomeningitis Arenaviruses (LCMV): LCMV Primary Screen - GLuc reporter signal (AID 1347086); also: series mostly up to about 57 µM; nearly all actives have a fitted effect of over 70% in size
Nucleoprotein (Lymphocytic choriomeningitis virus (strain Armstrong)), sequence (P09992 whole entry, looked up): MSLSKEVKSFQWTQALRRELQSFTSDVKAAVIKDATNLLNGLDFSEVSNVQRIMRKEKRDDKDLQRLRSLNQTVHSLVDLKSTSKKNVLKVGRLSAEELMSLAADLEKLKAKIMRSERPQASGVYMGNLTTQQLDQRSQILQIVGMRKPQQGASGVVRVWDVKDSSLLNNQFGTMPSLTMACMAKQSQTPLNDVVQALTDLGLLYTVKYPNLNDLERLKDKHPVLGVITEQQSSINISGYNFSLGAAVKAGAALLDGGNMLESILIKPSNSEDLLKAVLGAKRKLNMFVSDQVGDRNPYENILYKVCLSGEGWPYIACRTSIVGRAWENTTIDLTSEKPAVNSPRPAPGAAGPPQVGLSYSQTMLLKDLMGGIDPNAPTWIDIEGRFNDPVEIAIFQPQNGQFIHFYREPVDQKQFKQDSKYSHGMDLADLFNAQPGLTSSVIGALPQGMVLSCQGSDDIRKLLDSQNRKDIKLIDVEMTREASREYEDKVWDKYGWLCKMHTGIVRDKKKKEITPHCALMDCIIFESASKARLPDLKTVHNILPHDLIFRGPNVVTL

[12] = qHTS assay to identify small molecule inhibitors of chordoma cells - UCH-2 (AID 1259356; active = well fitted curve in the direction sought with a large enough effect; an effect the other way counts as inactive or inconclusive; also: series mostly up to about 46 µM)
[13] = Natriuretic polypeptide receptor (hNpr1) antagonism - Pilot counterscreen GloSensor control cell line (AID 1347045); also: series mostly up to about 38 µM
In short: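 This counterscreen uses HEK293 cells expressing the GIP/pGS-40F cGMP biosensor. Compound-treated cells are challenged with 50 uM sodium nitroprusside, and the luciferase signal is compared before and after stimulation.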

[14] = Identifying Small Molecule Inhibitors of Pancreatic Cancer Stem Cells (A278, Adherent) (AID 1259361; active = well fitted curve in the direction sought with a large enough effect; an effect the other way counts as inactive or inconclusive;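 also: viability read after 48 h compound exposure; nearly all actives have a fitted effect of over 35% in size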)
In short: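 Endpoint: ATP-based luminescence, 48 h drug exposure. Bortezomib at 9.2 uM final as full-kill control; DMSO vehicle as negative control; activity normalized between vehicle and cell-free wells.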

CCCSc1ccc2nc(NC(=O)OC)[nH]c2c1
inactive: Potency [1]

CC(C)n1c(/C=C/[C@@H](O)C[C@@H](O)CC(=O)O)c(-c2ccc(F)cc2)c2ccccc21
inactive: Potency [1]

CC(O)(CS(=O)(=O)c1ccc(F)cc1)C(=O)Nc1ccc(C#N)c(C(F)(F)F)c1 (configuration not stated)
inactive: Potency [2] | Potency [3] | Potency [4] | Potency [5] | outcome [6] | outcome [7] | outcome [8] | Potency [1] | Potency [9] | Potency [10] | Potency [11]

O=c1[nH]c2ccccc2n1C1CCN(CCCC(c2ccc(F)cc2)c2ccc(F)cc2)CC1
inactive: Potency [12] | Potency [4] | Potency [5] | outcome [6] | outcome [7] | outcome [8] | Potency [9] | Potency [10]

N[C@@H](Cc1ccc(N(CCCl)CCCl)cc1)C(=O)O
active: Potency [5] 8.33 µM
inactive: Potency [2] | Potency [1] | Potency [9] | Potency [10] | Potency [11]

CC(C)=CCOc1c2occc2cc2ccc(=O)oc12
inactive: Potency [2] | Potency [13] | Potency [3] | Potency [4] | Potency [5] | outcome [6] | outcome [8] | Potency [1] | Potency [9] | Potency [10] | Potency [11]

CC(CCc1ccccc1)NC(C)C(O)c1ccc(O)cc1 (configuration not stated)
inactive: Potency [12] | Potency [2] | Potency [13] | Potency [3] | Potency [4] | Potency [5] | outcome [6] | outcome [7] | outcome [8] | Potency [1] | Potency [9] | Potency [10] | Potency [11]

CNC(=O)c1ccc(N2C(=S)N(c3ccc(C#N)c(C(F)(F)F)c3)C(=O)C23CCC3)cc1F
active: IC50 (viability decrease) [14] 23.5 µM
inactive: Potency [2] | Potency [5] | Potency [1] | Potency [9] | Potency [10]

O=C1CCc2cc(OCCCCc3nnnn3C3CCCCC3)ccc2N1
inactive: Potency [1] | Potency [9] | Potency [10] | Potency [11]

O=c1[nH]cnc2c1ncn2[C@H]1CC[C@@H](CO)O1
inactive: Potency [1] | Potency [9] | Potency [10] | Potency [11]

CCN1CCN(C(=O)N[C@@H](C(=O)N[C@@H]2C(=O)N3C(C(=O)O)=C(CSc4nnnn4C)CS[C@H]23)c2ccc(O)cc2)C(=O)C1=O
inactive: Potency [1] | Potency [9] | Potency [10] | Potency [11]

CCCc1cc(=O)[nH]c(=S)[nH]1
inactive: Potency [1] | Potency [9] | Potency [10] | Potency [11]

CCOC(=O)[C@H](CCc1ccccc1)N[C@@H](C)C(=O)N1Cc2ccccc2C[C@H]1C(=O)O
inactive: Potency [1] | Potency [9] | Potency [10] | Potency [11]

Reference: PubChem BioAssay (NCATS)
